# mHTT CaM bind = mHTT-calmodulin interaction abrogation | actives 3.6% (n = 190,000) | AID 1671202 | inhibition, % at 15 µM | AlphaScreen His-mHTT/GST-CaM binding, luminescence | P42858
# Pf apPOL block = Pf-apPOL DNA polymerase inhibition | Recombinant Pf-apPOL, molecular beacon fluorescence, 1.5 h | inhibition, % at 10 µM | actives 0.25% (n = 210,000) | AID 1794808
# Numbers stand for hits; i = inactive; nt = not tested or not shown; ! = a repeat was not active. In the library only some 3.6% were active in any assay of this set; here they are far more common. Rule as the data show it: active = inhibition above about 50%; inactive = the rest.
SMILES,mHTT CaM bind,Pf apPOL block
COc1ccc(C(NC(=O)Cc2ccccc2)c2ccc3cccnc3c2O)cc1OC (stereo not given),100.0,87.0!
O=c1ccc(-c2ccc(Cl)cc2)nn1CCNS(=O)(=O)c1ccc2c(c1)CCCC2,80,i
CCCN1C(=O)Cc2cc(C(=O)N3CCN(c4cccc(C)c4)CC3)ccc21,i,i
COc1ccc(NS(C)(=O)=O)cc1,i,i
CCN1c2cc(C)ccc2-n2cccc2C12CCN(C(=O)c1ccc(OC)cc1)CC2,94,i
CCc1nc(C2CCN(Cc3cccc(C#N)c3)CC2)n[nH]1,i,i
CCOc1ccc(-c2[nH]ncc2Oc2ccccc2)c(O)c1,i,i
CC1CCN(C(=O)C2c3ccccc3CCN2CC(=O)Nc2ccc(F)cc2Cl)CC1 (stereo not given),88,i
CC(C)(CC(=O)NCc1ccc(Cl)cc1)CC1=NS(=O)(=O)c2ccccc2N1,i,i
C=CCn1c(SCC(=O)O)nnc1-c1cccs1,50.2,i
CC(CNC(=O)c1cncc(Br)c1)NC(=O)c1cncc(Br)c1 (stereo not given),i,i
N=c1c(C(=O)NC2CCCCC2)cc2c(=O)n3ccccc3nc2n1CCN1CCOCC1,i,i
OC(COC12CC3CC(CC(C3)C1)C2)CN1CCN(c2ccccc2)CC1 (stereo not given),i,i
CN(C)c1ccc(NC2=C(n3nnc4ccccc43)C(=O)c3ccccc3C2=O)cc1,51,i
N=C(N)SCc1cc2ccccc2o1,nt,i
COc1ccc(C(=O)N2CCC(c3nc4cccnc4n3C)C2)cn1 (stereo not given),i,i
COc1ccc(C(=O)Nc2nc3c(s2)CCCC3)cc1OC,i,i
Cc1cc2[nH]c(C(=O)Nc3c(F)cccc3F)c(CN3CCOCC3)c2s1,54,i
COc1ccc(Nc2ncc3c(n2)CCN(Cc2cccc(C)c2)C3)c(OC)c1,i,i
COc1ccc(C2CC3(O)CC(C#N)(C(=O)N3)C2(C#N)C#N)cc1 (stereo not given),i,i
O=C(c1cccs1)N1CCN(c2cc(N3CCCCCC3)c(F)cc2[N+](=O)[O-])CC1,59.7,i
O=[N+]([O-])c1c(Cl)cc(O)c2c1C1C=CCC1C(c1ccc(Cl)cc1)N2 (stereo not given),88.0,i
CC(=O)c1ccc(NC(=O)CN2C(=O)C3CCCN3C(=O)c3ccc(F)cc32)cc1 (stereo not given),i,i
N#Cc1c(SCC(=O)c2ccc(Cl)s2)sc2c(O)cc(=O)[nH]c12,63,nt
O=C(Nc1ccccc1Cl)c1ccc(F)c(S(=O)(=O)NCc2ccccc2Cl)c1,i,i
SMILES,mHTT CaM bind,Pf apPOL block
Cn1nc(-c2nc(Cc3ccccc3)no2)c2c1CCN(C(=O)Nc1ccccc1)C2,i,i
CC(C)(C)c1cc(-c2cc(C(C)(C)C)c(O)c(C(C)(C)C)c2)cc(C(C)(C)C)c1O,nt,i
O=C1OC(/C=C/c2ccc(Cl)cc2)=NC/1=C/c1ccccc1[N+](=O)[O-],i,i
COc1ccc2cc(C(=O)NC(C)=O)c(=Nc3ccc(C#N)cc3)oc2c1,i,65
CCCCC[C@@H](C)N1C[C@H](COCc2ccccc2)Oc2cc(N3CC[C@H](N(C)C)C3)ccc2S1(=O)=O,100.1,i
O=C(Nc1ccccc1)C1CCCN(c2ncc(-c3cccc(F)c3)cn2)C1 (stereo not given),i,i
CCOc1ccc(C(=O)Nc2ccc(Cl)cn2)cc1Br,i,i
COc1ccc(C)cc1C(=O)C1CC(C(=O)O)C(C)(C)C1C (stereo not given),i,59
C=CCNC(=O)C1CC(=O)N(c2ccc(C(C)C)cc2)C1 (stereo not given),i,i
CC(C)(C)C(=O)Nc1nnc(C2CC(=O)N(c3ccccc3)C2)o1 (stereo not given),i,i
COc1ccccc1C(=O)N1CCC(c2nc(C(=O)N3CCCC3)c(C)o2)CC1,i,i
O=C(O)c1cc(N2C(=O)C3C4c5ccccc5C(c5ccccc54)C3C2=O)ccc1Cl (stereo not given),i,i
CC(=O)N(C1=C(N(C)C)C(=O)c2ccccc2C1=O)c1cccc(Cl)c1,i,i
Nc1ccc(N)c2c1C(=O)c1c(N)ccc(N)c1C2=O,92,i
O=[N+]([O-])c1ccc(S(=O)(=O)/C=C/C=C/N2CCCCC2)cc1,93.0,i
Cn1ccc2c(-c3ccc(F)cc3)cc3c(c21)C1CCC3O1 (stereo not given),i,i
COc1ccc(-c2cc([C@H]3[C@@H]4C=CCC[C@@]4(C)C(=O)N3Cc3ccccc3)ccc2F)cc1,i,i
COc1ccc2[nH]cc(CCNC(=O)C3CCc4nc(N5CCCC5)ncc4C3)c2c1 (stereo not given),i,i
CC(C)CCNC(=O)C1CCc2sc(C(=O)N3CCCC3)cc2C1 (stereo not given),i,i
COc1cccc(-c2cc(C(=O)N3CCCC3c3cc(C)on3)on2)c1 (stereo not given),i,i
Cc1ccc(C)c(NC(=O)CSc2cccc3cccnc23)c1,i,i
Cc1ccc(CNC(=O)c2nc(-c3ccncc3)cs2)cc1,i,i
CN(CCNC(=O)CC1CCN(C(=O)C2CCCCC2)CC1)Cc1ccccc1,i,i
O=C(N1CCC(n2nc(-c3ccsc3)ccc2=O)CC1)C1(c2ccccc2)CC1,i,i
Clc1ccc(CSc2nc(NCc3ccco3)c3ccccc3n2)cc1,i,i
SMILES,mHTT CaM bind,Pf apPOL block
CCCN(C)C1CN(Cc2cn(Cc3cccc(Cl)c3)nn2)S(=O)(=O)C1 (stereo not given),i,i
O=C(/C=C1\Sc2ccccc2NC1=O)NCCc1ccc(Cl)cc1,i,i
Cc1ccc(NC(=O)N2CC3CCCN3c3ccccc32)cc1Cl (stereo not given),89.3,i
CC[N+](C)(CC)CC(O)COc1ccc(C23CC4CC(CC(C4)C2)C3)cc1 (stereo not given),i,i
O=C(COc1ccc(I)cc1)Nc1ccc(C(=O)O)cc1,i,i
COc1cc(OC)c(NC(=O)N2CCOc3ccccc32)cc1Cl,i,i
O=C(Nc1c(C(=O)O)oc2ccc(Cl)cc12)c1ccc(C(F)(F)F)cc1,i,85
O=C1CSC(c2cc3c(cc2[N+](=O)[O-])OCO3)N1c1ccccc1 (stereo not given),i,i
COC(=O)c1ccc(NC(=O)C(=O)NCCc2c[nH]c3ccccc23)cc1,i,i
O=C(OCc1cn([C@H]2C[C@H](c3ccccc3)N(CC3CCCCC3)C[C@@H]2O)nn1)c1ccccc1,i,i
C=C[C@@H]1c2ccccc2N(S(=O)(=O)c2ccc(C)cc2)[C@H](c2ccc(C(F)(F)F)cc2)C1(C#N)C#N,i,i
Clc1ccc(SCc2cc(Cl)cc(Cl)c2)cc1,nt,i
O=C(Nc1ccc(S(=O)(=O)N2CCCCC2c2cccnc2)cc1)c1ccc(Cl)cc1 (stereo not given),i,i
OCCNCCOc1ccc(Br)cc1Cl,100,i
CCOC(=O)c1c(-c2ccccc2)oc2cc(Br)c(OCc3cccc(F)c3)cc12,i,i
O=C(Nc1cccc2cccnc12)c1ccc(-n2ccnc2)nn1,61,i
COc1cc(OC)cc(-c2nnc(NC(=O)c3ccc(S(=O)(=O)N(C)C)cc3)o2)c1,i,i
Cc1nc2c(C(=O)NCc3cccnc3)cnn2c(C)c1Cc1cccc(Br)c1,58.0,i
O=C(Nc1cccc(-c2nc3ccccc3[nH]2)c1)c1ccc([N+](=O)[O-])cc1,84!,i
O=C1C(Nc2cccc(C(F)(F)F)c2)=C(N2CCCCC2)C(=O)c2ccccc21,99,i
Cc1cccc(N2CCN(C(=O)c3ccc(-c4cccnc4)nc3)CC2)c1C,64,i
Brc1cccc(C2=Nn3c(nnc3-c3ccccn3)SC2)c1,54.4,nt
O=C(CCc1ccccc1)NC(c1ccccc1)c1ccccc1,i,i
CCc1cccc(NC2CC(=O)N(c3ccc(Br)cc3)C2=O)c1 (stereo not given),i,i

# Bioassay records as filed in PubChem BioAssay.
